The values below come from PubChem BioAssay (NCATS).

Results filed as inconclusive are left out. Calls of active or inactive are those of the source. Unless noted, calls follow the shape of the dose curve; as a rule, active = well fitted curve in the direction sought with a large enough effect; inconclusive = small, poorly fitted or top-dose-only effect, or another doubt; inactive = no such curve, though single readings can be large; an effect the other way counts as inactive or inconclusive.

Test [1] concerns the target Cytochrome P450 1A2 (Homo sapiens) (UniProt P05177). In words: p450-cyp1a2 (AID 410; calls by dose curve; also: potency is read from the fitted curve at half-maximal effect). A digest of the protocol: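 Read-out is luminescence from luciferin produced by CYP1A2 demethylation of Luciferin-ME (100uM, at Km). Detection reagent stopped the 60 min NADPH-dependent reaction; signals were normalized to 57 uM furafylline.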
Test [2] deals with Glucocorticoid receptor (Homo sapiens) (UniProt P04150). In words: GR-GFP Redistribution (AID 450;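 active = compounds whose dose series gives a full or clear partial fitted curve of increased nuclear translocation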; also: potency is read from the fitted curve at half-maximal effect).
Sequence of Glucocorticoid receptor (Homo sapiens) (P04150 whole entry, looked up, the tested form may be a part): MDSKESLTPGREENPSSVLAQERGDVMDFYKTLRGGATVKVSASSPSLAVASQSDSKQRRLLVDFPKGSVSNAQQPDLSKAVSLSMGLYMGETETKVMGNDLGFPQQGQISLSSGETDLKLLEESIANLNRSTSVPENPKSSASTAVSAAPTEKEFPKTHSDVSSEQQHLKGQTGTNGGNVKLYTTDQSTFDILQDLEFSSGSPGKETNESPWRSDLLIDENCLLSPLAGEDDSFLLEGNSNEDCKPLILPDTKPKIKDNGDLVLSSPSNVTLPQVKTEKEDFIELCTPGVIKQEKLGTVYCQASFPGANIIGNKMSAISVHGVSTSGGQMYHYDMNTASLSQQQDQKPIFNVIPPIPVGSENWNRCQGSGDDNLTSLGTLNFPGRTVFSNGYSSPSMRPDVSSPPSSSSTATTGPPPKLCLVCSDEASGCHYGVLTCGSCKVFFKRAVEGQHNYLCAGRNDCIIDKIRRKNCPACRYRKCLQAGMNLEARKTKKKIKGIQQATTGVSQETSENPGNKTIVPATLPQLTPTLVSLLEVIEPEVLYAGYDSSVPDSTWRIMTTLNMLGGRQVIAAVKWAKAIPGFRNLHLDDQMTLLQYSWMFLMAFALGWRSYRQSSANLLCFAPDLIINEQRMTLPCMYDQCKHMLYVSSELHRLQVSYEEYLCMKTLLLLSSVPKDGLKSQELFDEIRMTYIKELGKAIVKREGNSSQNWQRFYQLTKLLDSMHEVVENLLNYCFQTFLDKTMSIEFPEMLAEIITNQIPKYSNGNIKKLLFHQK
Test [3] has the same target. In words: GR-EFC Redistribution (AID 451; calls by dose curve; also: potency is read from the fitted curve at half-maximal effect). The note with it: CHO-K1 GR-EFC translocation, beta-gal luminescence, 2 h. The gist of the method: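 Translocation of GR-ED fusion to nuclear EA restores b-gal, read by luminescence after 1 h room-temperature detection. Engineered CHO-K1 biosensor cells, 1,000/well, exposed 2 h at 37 C to titrations up to 46 uM final.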
Test [4] addresses 3',5'-cyclic-AMP phosphodiesterase 4B (Homo sapiens) (UniProt Q07343). In words: qHTS Assay for Inhibitors of PDE-IV (AID 607; active = well fitted activation curve with a large enough effect in the main read-out, with a control signal flat, not every such curve was filed as active; also: % of control where 0% means no effect). A digest of the protocol:
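ACTOne HEK293 cells carry a modified cAMP-gated CNG channel and express endogenous PDE4; plated 1000 cells/well, compounds up to 22.9 uM final. Membrane-potential dye fluorescence (ex 535/em 590) was read; parental cells received 10 uM forskolin + 100 uM RO 20-1724.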

Test [5] deals with DNA dC->dU-editing enzyme APOBEC-3G (Homo sapiens) (UniProt Q9HC16). In words: qHTS for inhibitors of Vif-A3G interactions: Validation (AID 588379). Also: 0% is about no effect. A digest of the protocol: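 Yellow fluorescence (Ex 488, Em 500-530) of Vif-coexpressing HeLa A3G-eYFP cells, scanned by Acumen cytometer, reports blocked A3G degradation. Cells plated at 700/well overnight at 37 deg C before compound addition, then a further overnight compound incubation at 37 deg C.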
Sequence of DNA dC->dU-editing enzyme APOBEC-3G (Homo sapiens) (Q9HC16 whole entry, looked up): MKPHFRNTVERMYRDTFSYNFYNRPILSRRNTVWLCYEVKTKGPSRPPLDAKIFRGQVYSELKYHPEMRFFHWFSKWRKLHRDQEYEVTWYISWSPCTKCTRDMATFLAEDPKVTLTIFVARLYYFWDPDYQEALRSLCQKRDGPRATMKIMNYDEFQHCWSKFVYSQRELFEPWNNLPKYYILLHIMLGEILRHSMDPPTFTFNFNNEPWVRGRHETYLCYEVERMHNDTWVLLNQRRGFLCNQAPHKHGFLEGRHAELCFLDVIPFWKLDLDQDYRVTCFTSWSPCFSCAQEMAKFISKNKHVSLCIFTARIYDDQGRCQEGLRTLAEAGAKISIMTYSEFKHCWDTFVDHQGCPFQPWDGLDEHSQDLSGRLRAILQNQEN

In test [6] the target is Androgen receptor (Homo sapiens) (UniProt P10275). In words: qHTS assay for small molecule agonists of androgen receptor signaling (AID 588515; active = well fitted curve in the direction sought with a large enough effect in the signal ratio, with a control signal flat; the % refers to the signal ratio; also: % is scaled to controls: 0 for no effect and ±100 for the full control effect). The following applies: AR-UAS-bla HEK293, beta-lactamase ratio, agonist 16 h; stronger effect = higher value. A digest of the protocol: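 Stimulation of an AR-responsive β-lactamase reporter in GripTite HEK293 cells was measured after 16 h compound exposure at 37 °C, via CCF4 fluorescence after 2 h RT. EC50 from Hill fits, normalized to R1881 at 30 nM.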
Sequence of Androgen receptor (Homo sapiens) (P10275 whole entry, looked up): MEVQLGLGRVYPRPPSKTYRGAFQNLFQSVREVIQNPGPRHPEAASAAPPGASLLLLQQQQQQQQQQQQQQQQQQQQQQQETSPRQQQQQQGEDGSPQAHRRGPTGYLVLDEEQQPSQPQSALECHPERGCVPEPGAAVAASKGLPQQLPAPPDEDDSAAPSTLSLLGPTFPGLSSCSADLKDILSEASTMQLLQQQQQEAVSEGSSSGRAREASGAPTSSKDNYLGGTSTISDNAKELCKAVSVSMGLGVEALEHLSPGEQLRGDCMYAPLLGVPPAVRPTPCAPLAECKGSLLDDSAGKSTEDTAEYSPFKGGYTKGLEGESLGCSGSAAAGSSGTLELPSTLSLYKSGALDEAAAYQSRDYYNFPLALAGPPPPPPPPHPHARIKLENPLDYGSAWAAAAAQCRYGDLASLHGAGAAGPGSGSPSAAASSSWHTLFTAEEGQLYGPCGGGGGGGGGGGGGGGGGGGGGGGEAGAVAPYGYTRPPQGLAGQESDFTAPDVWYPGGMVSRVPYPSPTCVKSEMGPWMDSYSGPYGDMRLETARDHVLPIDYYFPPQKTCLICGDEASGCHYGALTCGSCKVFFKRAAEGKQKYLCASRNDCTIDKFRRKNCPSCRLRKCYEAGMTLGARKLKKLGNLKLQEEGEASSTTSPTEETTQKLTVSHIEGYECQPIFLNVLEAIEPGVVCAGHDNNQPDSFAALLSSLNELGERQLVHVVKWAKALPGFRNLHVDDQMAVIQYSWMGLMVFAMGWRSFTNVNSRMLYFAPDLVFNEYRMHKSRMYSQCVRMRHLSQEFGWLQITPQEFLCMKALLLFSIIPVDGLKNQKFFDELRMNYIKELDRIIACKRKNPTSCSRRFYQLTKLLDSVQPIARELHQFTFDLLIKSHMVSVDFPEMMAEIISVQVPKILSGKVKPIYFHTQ

The target is the same in test [7]. In words: qHTS assay for small molecule antagonists of androgen receptor signaling (AID 588516; active = well fitted curve in the direction sought with a large enough effect in the signal ratio, with a control signal flat, not every such curve was filed as active; the % refers to the signal ratio; also: % is scaled to controls: 0 for no effect and ±100 for the full control effect). A digest of the protocol:
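HEK293 AR-UAS-bla cells, 10% dialyzed FBS medium; cpd titration + R1881 10 nM final, 16 h 37 C; CCF4 2 h RT; FRET ratio; IC50/efficacy via Hill fit.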

Test [8] concerns the target Bile acid receptor (Homo sapiens) (UniProt Q96RI1). In words: qHTS assay for small molecule antagonists of farnesoid X receptor signaling (AID 588526; calls by dose curve; also: % is scaled to controls: 0 for no effect and ±100 for the full control effect). A digest of the protocol:
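Beta-lactamase reporter antagonist mode: HEK293T FXR-UAS-bla cells, titrated compound, CDCA stimulation, 16 h 37 C, CCF4 dye 2 h RT. Data normalized to CDCA 50 uM and DMSO; Hill-fit IC50.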

Test [9] has as its target Glucocorticoid receptor (Homo sapiens) (UniProt P04150). In words: qHTS assay for small molecule agonists of glucocorticoid receptor signaling (AID 588532; active = well fitted curve in the direction sought with a large enough effect in the signal ratio, with a control signal flat; the % refers to the signal ratio;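 also: 100% = dexamethasone at 0.1 µM and 0% = DMSO only wells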). The note with it: HeLa MMTV-bla, beta-lactamase ratio, agonist, 18 h; stronger effect = higher value; percent of dexamethasone control, DMSO zero. A digest of the protocol: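 Agonist-mode qHTS: GRE-driven beta-lactamase in HeLa cells exposed 18 h to titrated compounds (up to 92 uM), then CCF4 ratio read after 2 h at RT; Hill-fitted EC50, efficacy relative to 0.1 uM dexamethasone.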

Test [10] has as its target Peroxisome proliferator-activated receptor gamma (Homo sapiens) (UniProt P37231). In words: qHTS assay for small molecule antagonists of peroxisome proliferator-activated receptor gamma signaling (AID 588537; active = well fitted inhibition curve with a large enough effect in the signal ratio, with a control signal flat, not every such curve was filed as active; the % refers to the signal ratio;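 also: reporter cells co-stimulated with 50 nM rosiglitazone agonist during compound treatment; % of control where 0% means no effect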). A digest of the protocol: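 Cell-based beta-lactamase assay; GW9662 served as the antagonist control. Stimulation used rosiglitazone, final 50 nM, 16 h, 37 C.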

Test [11] addresses Vitamin D3 receptor (Homo sapiens) (UniProt P11473). In words: qHTS assay for small molecule agonists of vitamin D receptor signaling (AID 588543; calls by dose curve;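 also: 0% = DMSO basal and 100% = reference agonist control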). The gist of the method:
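β-lactamase reporter, VDR-UAS-bla HEK293T, agonist mode. Cells plated 5 h at 37 °C, compound titration 16 h at 37 °C, CCF4 dye 2 h RT, ratio 460/530 nm. Hill fit → EC50, efficacy vs 50 nM 1α,25-(OH)2D3.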

In test [12] the target is Thyroid hormone receptor beta (Homo sapiens) (UniProt P10828). In words: qHTS assay for small molecule agonists of thyroid hormone receptor beta signaling (AID 588545; calls by dose curve). The gist of the method: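 Agonist activity was read as beta-lactamase CCF4 fluorescence (405 ex, 460/530 em), scaled between DMSO (0%) and 10 nM T3 (100%), then Hill-fitted for EC50 and efficacy. HEK 293 TR-UAS-bla cells in 2% charcoal/dextran FBS medium were exposed 18 h at 37 C.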
Sequence of Thyroid hormone receptor beta (Homo sapiens) (P10828 whole entry, looked up): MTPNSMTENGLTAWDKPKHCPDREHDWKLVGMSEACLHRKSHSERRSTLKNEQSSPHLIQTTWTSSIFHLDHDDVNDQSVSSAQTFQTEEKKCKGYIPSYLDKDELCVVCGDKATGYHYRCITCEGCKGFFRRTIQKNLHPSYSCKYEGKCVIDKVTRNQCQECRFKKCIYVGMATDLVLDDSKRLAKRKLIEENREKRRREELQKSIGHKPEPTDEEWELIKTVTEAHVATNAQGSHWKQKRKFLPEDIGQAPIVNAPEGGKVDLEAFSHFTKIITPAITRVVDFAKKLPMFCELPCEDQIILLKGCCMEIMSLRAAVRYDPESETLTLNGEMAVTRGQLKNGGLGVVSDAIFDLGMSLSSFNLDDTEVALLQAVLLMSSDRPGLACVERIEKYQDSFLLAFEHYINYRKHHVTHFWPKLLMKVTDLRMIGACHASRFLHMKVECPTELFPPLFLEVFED

A short description of test [13]: qHTS assay for small molecule antagonists of retinoid X receptor alpha signaling (AID 588546; active = well fitted inhibition curve with a large enough effect in the signal ratio, with a control signal flat, not every such curve was filed as active; the % refers to the signal ratio;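 also: cells stimulated with 9-cis-retinoic acid as agonist; % is scaled to controls: 0 for no effect and ±100 for the full control effect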). The following applies: HEK293T RXRa-UAS-bla, beta-lactamase ratio, antagonist mode; measured here: W530 green channel, cytotoxicity proxy. A digest of the protocol: (§1)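 Beta-lactamase reporter inhibition, read as CCF4 fluorescence ratio (ex 405, em 460/530 nm) after 2 h at RT. HEK293T UAS-bla cells, 2500/well, were stimulated with 9-cis-RA at 500 or 100 nM final alongside test compound for 18 h at 37 C.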

Test [14] has as its target Retinoic acid receptor RXR-alpha (Homo sapiens) (UniProt P19793). The description is as above. The following applies: HEK293T RXRa-UAS-bla, beta-lactamase ratio, antagonist mode. The gist of the method: as §1
Test [15] concerns the target Thyroid hormone receptor beta (Homo sapiens) (UniProt P10828). In words: qHTS assay for small molecule antagonists of thyroid hormone receptor beta signaling (AID 588547; active = well fitted inhibition curve with a large enough effect in the signal ratio, with a control signal flat, not every such curve was filed as active; the % refers to the signal ratio). The note with it: TR-UAS-bla HEK293, beta-lactamase ratio, antagonist mode, 18 h. A digest of the protocol: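 Inhibition of T3-driven (0.4nM final) beta-lactamase reporter activity was measured over 0.59 nM to 92 uM compound after 18 h at 37 C. The cells were GripTite HEK293 TR-UAS-bla in charcoal/dextran-stripped serum, with CCF4 ratio read-out and IC50 from Hill fits.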

A short description of test [16]: qHTS assay for small molecule agonists of the antioxidant response element (ARE) signaling pathway (AID 651741; active = well fitted activation curve with a large enough effect in the signal ratio; the % refers to the signal ratio; also: potency is read from the fitted curve at half-maximal effect). A digest of the protocol: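 Agonist activity is measured as ARE-driven beta-lactamase expression in a stable HepG2 reporter line, using 16 h compound treatment at 37 C and a FRET substrate fluorescence readout after 2 h.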
A short description of test [17]: qHTS assay for small molecule activators of the nuclear factor-kappa B (NF-kB) signaling pathway (AID 651749; active = well fitted activation curve with a large enough effect in the signal ratio; the % refers to the signal ratio; also: series mostly up to about 77 µM; % of control where 0% means no effect). The note with it: NF-kB-bla ME-180 cells, beta-lactamase FRET ratio, 16 h; stronger effect = higher value. The gist of the method:
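FRET-based beta-lactamase detection in ME-180 cells reports NF-kB response-element-driven transcription following overnight (16 hr) compound treatment.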

The nature of test [18]: qHTS assay for environmental chemicals that activate the Aryl hydrocarbon Receptor (AhR) signaling pathway (AID 651777). Also: % of control where 0% means no effect; nearly all actives have a fitted effect of over 15% in size. The following applies: 1A2-DRE human hepatoma cells, luciferase, 24 h; activation: stronger effect = higher value. A digest of the protocol: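 Human hepatoma 1A2-DRE cells stably carrying a DRE/CYP1A2 promoter–luciferase reporter, 1,200 cells/well, exposed to compound 24 hr at 37 C. Luciferase read by One-Glo luminescence after 30 min at room temperature; increased signal marks AhR activation.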

In test [19] the target is Peroxisome proliferator-activated receptor alpha (Homo sapiens) (UniProt Q07869). In words: qHTS assay for small molecule agonists of the peroxisome proliferator-activated receptor alpha (PPARalpha) signaling pathway (AID 651778). Also: % of control where 0% means no effect. The following applies: PathHunter PPARalpha complementation, chemiluminescence, 6 h; max response: stronger effect = higher value. The gist of the method: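 Chemiluminescence from complemented enzyme reported PPARalpha activation in cells after 6 hr of compound treatment at 37 C. The detection reagent was incubated for 60 min at room temperature, and compounds were scored as agonists.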

The nature of test [20]: qHTS assay for small molecule agonists of the antioxidant response element (ARE) signaling pathway measured by Nrf2-dependant transcriptional activity (AID 720636; active = well fitted curve in the direction sought with a large enough effect in the repeat runs; an effect the other way counts as inactive or inconclusive; also: % of control where 0% means no effect). The gist of the method:
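ARE-luc HepG2 cells carrying an Nrf2-responsive luciferase reporter, in medium with 1% dialyzed FBS, exposed to compound for 16 hr at 37 C, 5% CO2. Luminescence read 30 min after ONE-Glo addition.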

Test [21] in a line: qHTS assay for small molecule agonists of the antioxidant response element (ARE) signaling pathway measured by Nrf2-dependant transcriptional activity - cell viability counter screen (AID 720653; active = well fitted curve in the direction sought with a large enough effect in the repeat runs; an effect the other way counts as inactive or inconclusive; also: % is scaled to controls: 0 for no effect and ±100 for the full control effect). The note with it: ARE-bla HepG2 viability, CellTiter-Glo ATP luminescence, 16 h; max response: stronger effect = lower value. A digest of the protocol:
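Cytotoxicity counter screen: intracellular ATP quantified by CellTiter-Glo luminescence in the same ARE-bla HepG2 plates, after 16 h compound exposure and a 2 h beta-lactamase substrate step.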

Test [22] in a line: qHTS assay for cell viability of HEK293 cells (AID 743288). Also: % is scaled to controls: 0 for no effect and ±100 for the full control effect; nearly all actives have a fitted effect of over 50% in size. The note with it: ATP luminescence (CellTiter-Glo), 18 h; max response: stronger effect = lower value. A digest of the protocol: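 ATP luminescence (CellTiter-Glo) reports metabolically competent cell number after parental HEK293 cells, 2,000/well, were treated with DMSO-dissolved compounds for 18 h at 37 C; reagent incubation 30 min, room temperature.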

Test [23] can be described thus: qHTS assay for cell viability of the p53RE-bla HCT-116 cell line (AID 743292). Also: % is scaled to controls: 0 for no effect and ±100 for the full control effect; nearly all actives have a fitted effect of over 55% in size. The gist of the method: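 CellSensor p53RE-bla HCT-116 cells (4,000/well) pre-incubated 5 h at 37 C, then exposed to compounds in DMSO for 16 h at 37 C. Viability read as ATP content by CellTiter-Glo luminescence after 30 min at room temperature.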
Test [24] has as its target Nuclear receptor subfamily 1 group I member 2 (Rattus norvegicus) (UniProt Q9R1A7). In words: qHTS assay for small molecule activators of the rat pregnane X receptor (rPXR) signaling pathway (AID 651751; call rule not given here; also: 0% is about no effect). The note with it: rPXR reporter cells, luciferase (One-Glo), 24 h.
Test [25] in a line: qHTS assay for small molecule activators of the human pregnane X receptor (PXR) signaling pathway (AID 720659; call rule not given here; also: 0% is about no effect).
Test [26] addresses Mitogen-activated protein kinase 10 (Mus musculus) (UniProt Q61831). In words: JNK3 AlphaScreen Assay (AID 530; active = well fitted curve in either direction with a large enough effect, not every such curve was filed as active). The gist of the method:
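Kinase buffer: 20 mM Tris-HCl pH 7.6, 10 mM MgCl2, 1 mM DTT, 0.1 mM Na3VO4, 0.01% Tween-20; ATP 10 uM. Substrate biotin-GST-cJun(1-79), enzyme from activated HepG2 lysates. Detection by Ser73 phospho-antibody AlphaScreen.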

Test [27] concerns the target Cytochrome P450 2C9 (Homo sapiens) (UniProt P11712). In words: qHTS Assay for Inhibitors and Substrates of Cytochrome P450 2C9 (AID 883). Also: nearly all actives have a fitted effect of over 60% in size. Also: potency is read from the fitted curve at half-maximal effect. The gist of the method: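 Luminescent read-out of deoxyluciferin hydroxylation, normalized to 57uM sulphaphenazole (AC100). Reaction: 10nM enzyme, 100uM Luciferin-H (equal to KM), 25mM KPO4, 10 min compound preincubation, then 60 min with NADPH regeneration, both at 37C.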

For test [28], the target named is Cytochrome P450 2D6 (Homo sapiens) (UniProt P10635). In words: qHTS Assay for Inhibitors and Substrates of Cytochrome P450 2D6 (AID 891).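 Also: luciferin methyl ether substrate demethylated by CYP2D6 with NADPH regeneration; % is scaled to controls: 0 for no effect and ±100 for the full control effect; nearly all actives have a fitted effect of over 60% in size.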 A digest of the protocol: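 Luminescent read-out of luciferin formed by 5 nM human CYP2D6 demethylating 30 uM Luciferin-ME EGE (Km level) over 60 min at room temperature after NADPH regeneration addition. Data normalized to full inhibition by 1.43 uM quinidine.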
Sequence of Cytochrome P450 2D6 (Homo sapiens) (P10635 whole entry, looked up): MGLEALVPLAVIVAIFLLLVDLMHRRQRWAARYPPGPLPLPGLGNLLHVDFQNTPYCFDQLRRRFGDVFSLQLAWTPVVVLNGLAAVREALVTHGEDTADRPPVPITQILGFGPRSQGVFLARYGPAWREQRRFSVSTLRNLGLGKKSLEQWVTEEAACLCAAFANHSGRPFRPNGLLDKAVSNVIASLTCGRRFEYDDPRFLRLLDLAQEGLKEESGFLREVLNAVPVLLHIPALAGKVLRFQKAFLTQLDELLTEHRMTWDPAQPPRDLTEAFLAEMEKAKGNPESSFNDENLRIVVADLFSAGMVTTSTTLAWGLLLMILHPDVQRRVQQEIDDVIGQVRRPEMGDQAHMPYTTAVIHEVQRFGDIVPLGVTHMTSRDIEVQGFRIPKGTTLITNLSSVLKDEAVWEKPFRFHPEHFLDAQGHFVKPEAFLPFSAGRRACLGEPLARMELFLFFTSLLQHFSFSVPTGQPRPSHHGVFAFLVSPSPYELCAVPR

In test [29] the target is Cytochrome P450 2C19 (Homo sapiens) (UniProt P33261). In words: qHTS Assay for Inhibitors and Substrates of Cytochrome P450 2C19 (AID 899). Also: nearly all actives have a fitted effect of over 60% in size. Also: potency is read from the fitted curve at half-maximal effect. The gist of the method: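 Luminescence readout of luciferin formed from 10uM Luciferin-H EGE (KM level) by 5 nM CYP2C19 in 50mM KPO4. 60 min NADPH-driven reaction at 37C after 10 min compound preincubation; data scaled to 57uM ketoconazole inhibition.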
Sequence of Cytochrome P450 2C19 (Homo sapiens) (P33261 whole entry, looked up): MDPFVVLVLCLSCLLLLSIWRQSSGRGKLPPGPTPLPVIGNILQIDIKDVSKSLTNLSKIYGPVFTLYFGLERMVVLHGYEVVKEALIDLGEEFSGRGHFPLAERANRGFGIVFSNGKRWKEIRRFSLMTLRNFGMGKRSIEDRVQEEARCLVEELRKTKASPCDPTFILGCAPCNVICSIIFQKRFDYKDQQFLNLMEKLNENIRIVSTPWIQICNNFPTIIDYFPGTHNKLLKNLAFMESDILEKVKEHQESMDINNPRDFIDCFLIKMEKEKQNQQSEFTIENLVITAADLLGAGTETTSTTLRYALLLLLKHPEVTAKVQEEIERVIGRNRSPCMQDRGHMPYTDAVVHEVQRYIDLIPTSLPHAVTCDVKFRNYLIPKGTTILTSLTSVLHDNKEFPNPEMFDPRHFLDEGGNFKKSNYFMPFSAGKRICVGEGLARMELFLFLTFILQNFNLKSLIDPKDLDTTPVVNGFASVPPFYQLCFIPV

Sequence of Cytochrome P450 1A2 (Homo sapiens) (P05177 whole entry, looked up): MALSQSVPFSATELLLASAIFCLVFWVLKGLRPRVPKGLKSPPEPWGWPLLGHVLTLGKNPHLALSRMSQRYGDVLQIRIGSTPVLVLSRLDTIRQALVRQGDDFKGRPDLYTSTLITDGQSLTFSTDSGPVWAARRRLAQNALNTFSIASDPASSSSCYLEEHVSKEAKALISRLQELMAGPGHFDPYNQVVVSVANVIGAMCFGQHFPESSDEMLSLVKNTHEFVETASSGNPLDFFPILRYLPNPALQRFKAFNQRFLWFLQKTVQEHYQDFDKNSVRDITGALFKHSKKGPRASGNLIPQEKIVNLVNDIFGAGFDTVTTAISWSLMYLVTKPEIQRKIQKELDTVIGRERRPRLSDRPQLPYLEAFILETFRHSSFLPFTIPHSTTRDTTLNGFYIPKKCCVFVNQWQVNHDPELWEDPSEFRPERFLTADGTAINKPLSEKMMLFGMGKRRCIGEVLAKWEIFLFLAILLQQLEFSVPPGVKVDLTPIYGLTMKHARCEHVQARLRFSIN
Sequence of Cytochrome P450 2C9 (Homo sapiens) (P11712 whole entry, looked up): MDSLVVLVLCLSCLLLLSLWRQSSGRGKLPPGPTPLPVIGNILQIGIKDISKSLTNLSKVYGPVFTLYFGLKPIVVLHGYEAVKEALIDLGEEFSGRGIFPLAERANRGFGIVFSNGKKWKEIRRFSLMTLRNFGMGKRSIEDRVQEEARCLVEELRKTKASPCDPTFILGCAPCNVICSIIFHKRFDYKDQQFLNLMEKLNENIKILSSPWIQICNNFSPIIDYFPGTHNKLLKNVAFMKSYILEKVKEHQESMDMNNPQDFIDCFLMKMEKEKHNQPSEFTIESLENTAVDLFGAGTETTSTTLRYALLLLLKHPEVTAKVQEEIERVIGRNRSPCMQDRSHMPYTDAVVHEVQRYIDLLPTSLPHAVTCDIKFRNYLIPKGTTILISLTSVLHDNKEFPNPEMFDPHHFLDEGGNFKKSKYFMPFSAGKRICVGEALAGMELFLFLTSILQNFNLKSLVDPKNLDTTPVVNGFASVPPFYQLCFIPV
Sequence of Bile acid receptor (Homo sapiens) (Q96RI1 whole entry, looked up): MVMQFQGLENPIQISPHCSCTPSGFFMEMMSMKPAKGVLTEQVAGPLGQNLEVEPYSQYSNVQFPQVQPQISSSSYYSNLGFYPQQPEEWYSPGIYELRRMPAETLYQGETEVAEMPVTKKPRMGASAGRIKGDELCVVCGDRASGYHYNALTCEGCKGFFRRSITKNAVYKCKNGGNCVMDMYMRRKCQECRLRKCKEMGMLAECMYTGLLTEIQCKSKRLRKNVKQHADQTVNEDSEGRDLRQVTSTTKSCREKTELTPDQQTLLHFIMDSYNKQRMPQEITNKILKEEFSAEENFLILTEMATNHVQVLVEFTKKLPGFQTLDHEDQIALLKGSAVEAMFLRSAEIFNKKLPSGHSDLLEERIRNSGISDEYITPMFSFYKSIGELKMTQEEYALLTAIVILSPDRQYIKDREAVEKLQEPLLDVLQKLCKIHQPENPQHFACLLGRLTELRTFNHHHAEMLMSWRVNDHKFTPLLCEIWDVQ

Consider `CC1(C)CCC(C)(C)c2cc(C(=O)Nc3ccc(C(=O)O)cc3)ccc21`, for which the Potency in test [1] was 31.6 µM (active); in test [2] it was > 46 µM (inactive); in [3] it was > 46 µM (inactive); in test [16], 61.1 µM (active). Further, the Potency entry in test [4], in [8], in [10], in [20] and in test [23] was “inactive” each time. Also, the result in [5], in [7], in test [11], in [12] and in test [25] was inactive. For the same molecule, the activation in test [6] is -12.7% (inactive); in test [9], -10.3% (inactive); in test [17] it was 1.76% (inactive); in [18], -0.1% (inactive). For the same molecule, the max response in test [13] is 2.34%; in [14], -51.1% (inactive); in [19], 0.0193% (inactive); in test [21], -7.97% (inactive); in test [22] it was 1.87% (inactive); in test [24], -9.44% (inactive). In addition, the activity change % (negative = inhibition) in test [15] is 15.7% (inactive).
For `C[C@H]1[C@H](C)CC[C@@]2(C(=O)O)CC[C@]3(C)C(=CC[C@H]4[C@@]5(C)C[C@@H](O)[C@H](O)[C@@](C)(CO)[C@@H]5CC[C@@]43C)[C@@H]12`, the Potency result in test [1], in test [26], in test [27], in test [28] and in test [29] was “inactive” each time. The Potency in [2] and in [3] was > 46 µM (inactive) throughout.
With `COc1ccc(-c2coc3cc(O[C@@H]4O[C@@H](CO)[C@@H](O)[C@@H](O)[C@H]4O)cc(O)c3c2=O)cc1`, the Potency entry in test [1], in [26], in [27], in [28] and in test [29] was “inactive” throughout. Also, the Potency in test [2] and in test [3] was > 46 µM (inactive) throughout.
Consider `C=C1CC[C@H]2C(C)(C)[C@H](O)CC[C@]2(C)[C@@H]1COc1ccc2ccc(=O)oc2c1`, for which the Potency was 31.6 µM (active) in test [1]; > 46 µM (inactive) in test [2]; > 46 µM (inactive) in [3]; 3.98 µM (active) in test [27]; 6.31 µM (active) in test [29]. For the same molecule, the Potency result in [26] and in [28] was “inactive” each time.
